In all, about 35,000 sequences were measured (“fluorescence intensity (a.u.)”: median about 10,000, highest 2% from about 52,000 on). The entries come from a sample that favours the highest values as a whole.
target: T1, OsWOX13 (Oryza sativa, UniProt Q5QMM3 1-267); assay: protein-binding microarray (RPBM); PBS, 2% BSA, 51.3 ng/ul salmon testes DNA, 50 uM zinc acetate, 200 nM TF, 25 C, 1 h; high values mean tight binding; conditions: protein: recombinant; tags: N-terminal polyhistidine and DsRed monomer fusion (pET32a); label: CyDye5-dUTP incorporated in the synthesized complementary strand; 3' TTTTT single-stranded linker to array surface; dsDNA, one strand shown
T1 sequence: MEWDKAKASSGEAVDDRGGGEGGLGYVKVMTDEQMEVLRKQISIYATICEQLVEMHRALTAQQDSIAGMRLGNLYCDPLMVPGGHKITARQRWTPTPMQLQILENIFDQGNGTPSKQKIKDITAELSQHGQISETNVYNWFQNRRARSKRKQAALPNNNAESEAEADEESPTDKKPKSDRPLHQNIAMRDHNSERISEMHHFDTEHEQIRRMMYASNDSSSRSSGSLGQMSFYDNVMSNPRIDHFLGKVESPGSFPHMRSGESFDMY
Method in brief: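 Ni–NTA purification followed expression in E. coli BL21-CodonPlus of transcription factors fused N-terminally to a polyhistidine tag and DsRed. At 200 nM in PBS with 2% BSA, salmon testes DNA and 50 µM zinc acetate, the protein was incubated for 1 h at 25 °C with a custom Agilent array that had been primer-extended with Cy5-dUTP and blocked with 2% BSA. After washing, the array was read on an Axon 4000B scanner. The binding signal is per-feature fluorescence intensity in arbitrary units.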

Sequence	binding signal
GTTGAACTTATTCCAATCAAGGATCACGCATTCACGTTCACGGAGTCACCTAGTGCAG	14100 fluorescence intensity (a.u.)
AGACAATTCAATAATTAATCTACACTTTCCTTCCGCACCTCGGAGTCACCTAGTGCAG	5880 fluorescence intensity (a.u.)
CAAAATTAACTTGCGCGCCACTCTGCCTCTCAACCCTTCACGGAGTCACCTAGTGCAG	8740 fluorescence intensity (a.u.)
ATATATATTGATTATATGTTTATTTTGTATGAAGATGTTCCGGAGTCACCTAGTGCAG	34900 fluorescence intensity (a.u.)
TGTTTTACCCTGATTGCGTGAAGTGAAACTATTATTCAGGCGGAGTCACCTAGTGCAG	3550 fluorescence intensity (a.u.)
CGGCTAATTAATTTATATTTCTATATGTATTGACCCTGTTCGGAGTCACCTAGTGCAG	61100 fluorescence intensity (a.u.)
ATGATAACTGATTGCAATAAGGTTAGGATGTTGTCACACCCGGAGTCACCTAGTGCAG	52900 fluorescence intensity (a.u.)
ACTAGACAATTTGAATTTACAACTATATATACTCCCAATCCGGAGTCACCTAGTGCAG	3250 fluorescence intensity (a.u.)
ATTATTGAACGAATGATTATCGTAGATTATACATCTAGCCCGGAGTCACCTAGTGCAG	28400 fluorescence intensity (a.u.)
CAAAATTGGCTCCTCACCCTTGTGCAGATGCAGCCTTCTTCGGAGTCACCTAGTGCAG	13700 fluorescence intensity (a.u.)
AATGTGATTTTCATGTATCCAATTAAAATATTTTAAGAAGCGGAGTCACCTAGTGCAG	9180 fluorescence intensity (a.u.)
GTTACTGTGATTTGTTTCACGAAGCCCCATGTTTTGAGCCCGGAGTCACCTAGTGCAG	11700 fluorescence intensity (a.u.)
GCTAATTAATCTATTATTGATTTAGATGTATCGACCAGTTCGGAGTCACCTAGTGCAG	53500 fluorescence intensity (a.u.)
CCTCTTGATTGATTGCTCGGTCGACTGATTGCTTCTTACACGGAGTCACCTAGTGCAG	65000 fluorescence intensity (a.u.)
TCATCGTGGTATTAATTATTTAATAATTATAAATATATTTCGGAGTCACCTAGTGCAG	10200 fluorescence intensity (a.u.)
ATCTGATTCGTGATTAATTAGTAATTAATTAATCTTTACTCGGAGTCACCTAGTGCAG	61000 fluorescence intensity (a.u.)
CATGGATAATTTGTTTTGGAGTGACACACTGACACTGATGCGGAGTCACCTAGTGCAG	9780 fluorescence intensity (a.u.)
TGAAAATGATTTGGGATGGCATTTCAGCGGGTTGGGCTCACGGAGTCACCTAGTGCAG	22000 fluorescence intensity (a.u.)
AGTCAGCTGATTTAAATATAAACAGGGGTAAGAATTTAAGCGGAGTCACCTAGTGCAG	15000 fluorescence intensity (a.u.)
TTGATTGACTAAACTGTCACGTCAGCGTCATATTGACGAACGGAGTCACCTAGTGCAG	54900 fluorescence intensity (a.u.)
TTAAGTAATTAAGAGGTGATAGTTAATTTATGCATGCATGCGGAGTCACCTAGTGCAG	30400 fluorescence intensity (a.u.)

Sequence	binding signal
GAAAATAGTATGATTGAAAATGACGTAAAGTGAATAGACCCGGAGTCACCTAGTGCAG	23000 fluorescence intensity (a.u.)
AGAGTTGTAATTAACCTTTTCAGGTTGTATTGACTGCAAGCGGAGTCACCTAGTGCAG	3760 fluorescence intensity (a.u.)
ACACTAATAGGTCATGTCCATTTCCATCCCATTTCCATTGCGGAGTCACCTAGTGCAG	7050 fluorescence intensity (a.u.)
ATGATCAATCAGTAGATTATGCCCTGGTTATTCTTTATAACGGAGTCACCTAGTGCAG	25400 fluorescence intensity (a.u.)
CCCAAATAGAAGTAGAATTGAGACACTGAGTGGTGCAAAGCGGAGTCACCTAGTGCAG	3400 fluorescence intensity (a.u.)
CACTCTTGCATTTCTTTGATTGCAAATTTCCAAGGCAGAACGGAGTCACCTAGTGCAG	5250 fluorescence intensity (a.u.)
ATTTTGGTTTCTGTTATTGACAAAACAACTCACTCATTCCCGGAGTCACCTAGTGCAG	3480 fluorescence intensity (a.u.)
CTATAATTTCTGGTTACGGTGGTGACAAGTCATGTGGGCTCGGAGTCACCTAGTGCAG	13900 fluorescence intensity (a.u.)
GTGATTGGGCTATTTGTAATGTTCAGATGGTGAACTGTGCCGGAGTCACCTAGTGCAG	27600 fluorescence intensity (a.u.)
CAAACGGGTAATTAACTGGGATTAATTTGCCATAAGCCGACGGAGTCACCTAGTGCAG	53100 fluorescence intensity (a.u.)
GCTACAATAATTAATCAATTAATTAAATTAAATTAAGTGGCGGAGTCACCTAGTGCAG	55300 fluorescence intensity (a.u.)
AAACAGACAAACTACACTAATTGTGATGACTCTGGATTTTCGGAGTCACCTAGTGCAG	8340 fluorescence intensity (a.u.)
ATTCTCGATTTAACACTAATCATCATTATCCTAATAACCACGGAGTCACCTAGTGCAG	6320 fluorescence intensity (a.u.)
AACTGATATGTAGGGTATGATTGTAATGAAATTACGATTGCGGAGTCACCTAGTGCAG	10700 fluorescence intensity (a.u.)
AACTAACAGATTATTCTATGTCGGTTTATTATAATCCAACCGGAGTCACCTAGTGCAG	15700 fluorescence intensity (a.u.)
CTTAATGTATGTTGATTTGTCATCACATGTATGATTAGGGCGGAGTCACCTAGTGCAG	56400 fluorescence intensity (a.u.)
CTCCCGTGCAGTTGCCAGTTGATTGGTTCAGCGTGGCTGCCGGAGTCACCTAGTGCAG	9720 fluorescence intensity (a.u.)
CTAATTATAAACCTTAATCAGCTAAAATCCTAACCCATCACGGAGTCACCTAGTGCAG	3290 fluorescence intensity (a.u.)
TGTAATTATAATTTATTTTGTGATGAGTTGTTTTATCACTCGGAGTCACCTAGTGCAG	55800 fluorescence intensity (a.u.)
TCCAACGGTGCCGCTTAATTAGTGATTAATTATCCTAATTCGGAGTCACCTAGTGCAG	16400 fluorescence intensity (a.u.)
CGTACCAGCTGATTGATGGTGTCACTCACCAAATGTTCTTCGGAGTCACCTAGTGCAG	34300 fluorescence intensity (a.u.)

Sequence	binding signal
ACGCCATGATTTGACAATGTGATGCTACAGTAAACATTTGCGGAGTCACCTAGTGCAG	23300 fluorescence intensity (a.u.)
GAGTTGATTTGCGTTGTCTCTCCGTCTCTTTCTTATTAATCGGAGTCACCTAGTGCAG	20800 fluorescence intensity (a.u.)
GATTAATTAGGCTCAATATATTCATCTCGCGAATTAGTCCCGGAGTCACCTAGTGCAG	33000 fluorescence intensity (a.u.)
AACAATTGATTAGTACAAAATGGTACTTCCTCCGTTTCACCGGAGTCACCTAGTGCAG	56600 fluorescence intensity (a.u.)
GCCCTACACAATTTAATTACGTTGACACTGGCCGGTCTTACGGAGTCACCTAGTGCAG	7560 fluorescence intensity (a.u.)
CTTATAATTGATTTATAGTCTGTCATTGTATCTGCTCTTACGGAGTCACCTAGTGCAG	65100 fluorescence intensity (a.u.)
ATAAATAAATACTCTAATTGCAAGCAACCAACGTCCCAACCGGAGTCACCTAGTGCAG	5780 fluorescence intensity (a.u.)
TCAAACTTACATAATTTACATGCCATGTTATCCAATATGCCGGAGTCACCTAGTGCAG	11100 fluorescence intensity (a.u.)
ATATATATATATATATATATATATATATTATCGCTAATAACGGAGTCACCTAGTGCAG	31200 fluorescence intensity (a.u.)
CCCTAAATTTCCGCGAAATCAGCAACCGAACACAGATTAGCGGAGTCACCTAGTGCAG	7110 fluorescence intensity (a.u.)
GCGATTAAATGTACAGTAAATAGGGATGAACAATATACGACGGAGTCACCTAGTGCAG	3570 fluorescence intensity (a.u.)
TATTAATTTGTAATTAATATTGAATAACGCTGCGTGAGTACGGAGTCACCTAGTGCAG	45900 fluorescence intensity (a.u.)
AATTAAATAAATTATAATTTATTTTATTGAGATTTGATTTCGGAGTCACCTAGTGCAG	41300 fluorescence intensity (a.u.)
ATCATAATGTGTATGCATGATTAGAGGGCGCAAATTTGTACGGAGTCACCTAGTGCAG	14600 fluorescence intensity (a.u.)
TTTTACTATAACGTTTGATCATTTGTGTTATTTAAATTTTCGGAGTCACCTAGTGCAG	4170 fluorescence intensity (a.u.)
ACAAAGTAATTGATTTCTTGTGTGAGGCCTTGTTTAGATCCGGAGTCACCTAGTGCAG	53400 fluorescence intensity (a.u.)
TCTCATCAATTGAATGGATATTATATTTTAATGTGTTCAGCGGAGTCACCTAGTGCAG	8660 fluorescence intensity (a.u.)
TATACAATTATTTAAACAAAATTACCACTTTGCTACAACTCGGAGTCACCTAGTGCAG	8450 fluorescence intensity (a.u.)
GAAATTAATTTTAATAGTGTTTTCATATTATTTCCATGCGCGGAGTCACCTAGTGCAG	46500 fluorescence intensity (a.u.)
AAACAAACTAACATGGATTGATTTTCTATAGGATGGAGGGCGGAGTCACCTAGTGCAG	25200 fluorescence intensity (a.u.)
CCCTAATTATGGTACGTGTTGATCGTGCCACTTCTTCCTCCGGAGTCACCTAGTGCAG	39500 fluorescence intensity (a.u.)

Sequence	binding signal
AGCTAAATTGATTCGTGCACCCAAGTCAACAAGAAAACGTCGGAGTCACCTAGTGCAG	38900 fluorescence intensity (a.u.)
AACGCAATCAGTGGGAGATCAATCGCAAAATCACCATCATCGGAGTCACCTAGTGCAG	11000 fluorescence intensity (a.u.)
TCTGGTCGTAAATTGACAACCAACCTTAAGAAAATCCAGGCGGAGTCACCTAGTGCAG	21300 fluorescence intensity (a.u.)
ATCTGTAATTTATTTTATTATTAGTCTACGCTTAATACTTCGGAGTCACCTAGTGCAG	22000 fluorescence intensity (a.u.)
TTTAGGATTGAAGTAAACTGTAAACTATATGTCTGACCGCCGGAGTCACCTAGTGCAG	16600 fluorescence intensity (a.u.)
ACTTATATTCTTTAACTTATGATTGGAGGTATATACTATACGGAGTCACCTAGTGCAG	5760 fluorescence intensity (a.u.)
AGATGATTGATTTTCAGGTGATGAACAGGGTTACTGTTTTCGGAGTCACCTAGTGCAG	63000 fluorescence intensity (a.u.)
CTAGATTGATCGAAATCCGTCAAGTTCATGAACCGTTAAGCGGAGTCACCTAGTGCAG	54400 fluorescence intensity (a.u.)
ACAATTAACTAATAATAATTAGTGATTACTTATCTTGATTCGGAGTCACCTAGTGCAG	45300 fluorescence intensity (a.u.)
TACACTGATTAGTGGATGATGATATAGTATCTTTGTATGTCGGAGTCACCTAGTGCAG	45600 fluorescence intensity (a.u.)
CTTAAACAAATGATAGTACGATCCCATCTGATTGGGTGTTCGGAGTCACCTAGTGCAG	7540 fluorescence intensity (a.u.)
CTTATTATAAAGATTTAATTATAACAAATATAATGGTATGCGGAGTCACCTAGTGCAG	4800 fluorescence intensity (a.u.)
ATAGTATATGATGGATGAGATGGATGCATAGATGGATTGGCGGAGTCACCTAGTGCAG	3330 fluorescence intensity (a.u.)
TTGACTTGTACATAGTAATGATTGGCAGGTAATGACGTACCGGAGTCACCTAGTGCAG	24100 fluorescence intensity (a.u.)
GAGAACTCTAATGAATTAGATTATATTCATGCTTGTTGATCGGAGTCACCTAGTGCAG	5820 fluorescence intensity (a.u.)
AAATTAAATTTTATTTGTTGAAAATAATATCATTGGATTGCGGAGTCACCTAGTGCAG	6020 fluorescence intensity (a.u.)
AATAAATTGTATTAATAACAAATTAGTCTATTCTATTAAACGGAGTCACCTAGTGCAG	24100 fluorescence intensity (a.u.)
AAAAGAAGTTAATTATAATTAATTGTGATAAGAGGATAGACGGAGTCACCTAGTGCAG	29400 fluorescence intensity (a.u.)
AATGATTGAAGGATATCCATTTGAATGATGGTATGCTTTACGGAGTCACCTAGTGCAG	43000 fluorescence intensity (a.u.)
ACTAATCTGATTGTGTCACTTGTGCGATTGATGGAGTTCACGGAGTCACCTAGTGCAG	23900 fluorescence intensity (a.u.)
ATAAATTTTATAAACTTGACTGCCTCTGGTTGTATATGCACGGAGTCACCTAGTGCAG	23900 fluorescence intensity (a.u.)
